Experimental data as given in PubChem BioAssay AID1159580 (chemical genetic matrix, 2015).
Out of some 5,500 compounds screened, about 2,000 (36%) were called active. Another 18% or so got no clear call; they are omitted. Rule as the data show it: active = normalized growth mostly below about 0.91 (no sharp cut-off); inconclusive = no clear call, values can overlap the other calls; inactive = mostly above about 0.92. The list shows a part of the results.

Test: chemical genetic growth profiling, strain panel (AID 1159580);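 also: tested at 20 µM; growth read once vehicle control cultures reached saturation at 30 °C; 1 = growth at the plate median or of vehicle wells; lower values mean less growth of the strain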
Details: S. cerevisiae deletion strains, growth OD

Measured: normalized growth

N#CCC(=O)Nc1ccccn1
inactive: locus YAL013W, strain DEP1, hits give low values 1.02 | locus YBR229C, strain ROT2, hits give low values 0.964 | locus YDL101C, strain DUN1, hits give low values 1.04 | locus YDR150W, strain NUM1, hits give low values 1.01 | locus YEL061C, strain CIN8, hits give low values 1.01 | locus YGR078C, strain PAC10, hits give low values 1.02 | locus YHR030C, strain SLT2, hits give low values 1.24 | locus YHR087W, strain rtc3, hits give low values 0.986 | locus YJR043C, strain POL32, hits give low values 1.01 | locus YJR075W, strain HOC1, hits give low values 1 | locus YKL190W, strain CNB1, hits give low values 1 | locus YLR039C, strain RIC1, hits give low values 1.01 | locus YLR058C, strain SHM2 (second series), hits give low values 0.995 | locus YLR085C, strain ARP6, hits give low values 1.06 | locus YLR262C, strain YPT6, hits give low values 0.989 | locus YML094W, strain GIM5, hits give low values 1.02 | locus YMR219W, strain ESC1, hits give low values 0.992 | locus YMR263W, strain SAP30, hits give low values 1.01 | locus YNL153C, strain GIM3, hits give low values 1.04 | locus YNL298W, strain CLA4 (second series), hits give low values 1.06 | locus YNL322C, strain KRE1, hits give low values 1.01 | locus YNR030W, strain Alg12, hits give low values 1.07 | locus YOL006C, strain TOP1, hits give low values 1.07 | locus YPL055C, strain LGE1, hits give low values 1.04 | locus YPL241C, strain CIN2, hits give low values 1.04 | locus YPR135W, strain CTF4, hits give low values 1.2
